# According to the supplement of paper PMC8728848:
# Many of the other results were omitted from the sample, so the strongest signals are more common in it than they were.
# Experiments:
# Assay in all cases: glycan array binding signal (z-score within array); higher = stronger binding
# Settings in all cases: glycan notation: IUPAC condensed, linker removed
# [1] = target: Fuc(a1-2)Gal(b1-3)GlcNAc(b1-2)Man(a1-3)[Fuc(a1-2)Gal(b1-3)GlcNAc(b1-2)Man(a1-6)]Man(b1-4)GlcNAc(b1-4)GlcNAc
# How it was run: (§1)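 Negative Z-scores can be read as non-binding. The Z-score is calculated within each array and then averaged across arrays of one protein sequence at different concentrations or buffers and across linkers. Arrays, 3228 in all, were curated from the Consortium for Functional Glycomics database and kept only where the protein sequence was available.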
# [2] = target: Fuc(a1-2)Gal(b1-4)Glc
# How it was run: as §1
# [3] = target: Fuc(a1-2)Gal(b1-4)GlcNAc
# How it was run: as §1
# [4] = target: Fuc(a1-2)Gal(b1-4)GlcNAc6S
# How it was run: as §1
# [5] = target: Fuc(a1-2)[Gal(a1-3)]Gal
# How it was run: as §1
# [6] = target: Fuc(a1-2)[Gal(a1-3)]Gal(b1-4)Glc
# How it was run: as §1
# [7] = target: Fuc(a1-2)[Gal(a1-3)]Gal(b1-4)GlcNAc(b1-2)Man(a1-3)[Fuc(a1-2)[Gal(a1-3)]Gal(b1-4)GlcNAc(b1-2)Man(a1-6)]Man(b1-4)GlcNAc(b1-4)GlcNAc
# How it was run: as §1
# [8] = target: Fuc(a1-2)[GalNAc(b1-3)]Gal
# How it was run: as §1
# [9] = target: Fuc(a1-3)GlcNAc
# How it was run: as §1
# [10] = target: Fuc(a1-3)[Gal(b1-4)]GlcNAc
# How it was run: as §1
# [11] = target: Fuc(a1-3)[GalNAc(b1-4)]GlcNAc
# How it was run: as §1
# [12] = target: Fuc(b1-3)GlcNAc
# How it was run: as §1
# [13] = target: Gal(a1-2)Gal
# How it was run: as §1
# [14] = target: Gal(b1-3)[Fuc(a1-4)]GlcNAc(b1-2)Man(a1-3)[Gal(b1-3)[Fuc(a1-4)]GlcNAc(b1-2)Man(a1-6)]Man(b1-4)GlcNAc(b1-4)[Fuc(a1-6)]GlcNAc
# How it was run: as §1
# [15] = target: Gal(b1-4)GlcNAc(b1-3)Gal(b1-4)[Fuc(a1-3)]GlcNAc(b1-3)Gal(b1-4)[Fuc(a1-3)]GlcNAc
# How it was run: as §1
# [16] = target: Gal(b1-4)GlcNAc(b1-6)Gal(b1-4)GlcNAc(b1-6)GalNAc
# How it was run: as §1
# [17] = target: Gal(b1-4)GlcNAc(b1-6)GalNAc
# How it was run: as §1
# [18] = target: Gal(b1-4)GlcNAc(b1-6)[Gal(b1-3)]GalNAc
# How it was run: as §1
# [19] = target: Gal3S(b1-3)GalNAc
# How it was run: as §1
# [20] = target: Gal3S6S(b1-4)GlcNAc6S
# How it was run: as §1
# [21] = target: GalNAc(b1-4)GlcNAc
# How it was run: as §1
# [22] = target: Glc(a1-4)Glc
# How it was run: as §1
# [23] = target: Glc(b1-4)Glc
# How it was run: as §1
# [24] = target: GlcA(b1-3)Gal
# How it was run: as §1
# [25] = target: GlcNAc(a1-4)Gal(b1-4)GlcNAc(b1-3)Gal(b1-4)GlcNAc
# How it was run: as §1
# [26] = target: GlcNAc(b1-3)GalNAc
# How it was run: as §1
# [27] = target: GlcNAc(b1-6)GalNAc
# How it was run: as §1
# [28] = target: Neu5Ac(a2-3)Gal6S(b1-4)GlcNAc
# How it was run: as §1
# [29] = target: Neu5Ac(a2-6)Gal(b1-4)GlcNAc
# How it was run: as §1
# [30] = target: Neu5Ac(a2-8)Neu5Ac(a2-8)Neu5Ac(a2-3)Gal(b1-4)Glc
# How it was run: as §1
binder,measurement,setting,value
"DC-ASPGR (Homo sapiens), CLC10_HUMAN (protein) LDQNSKFQRDLVTLRTDFSNFTSNTVAEIQALTSQGSSLEETIASLKAEVEGFKQERQAVHSEMLLRVQQLVQDLKKLTCQVATLNNNASTEGTCCPVNWVEHQDSCYWFSHSGMSWAEAEKYCQLKNAHLVVINSREEQNFVQKYLGSAYTWMGLSDPEGAWKWVDGTDYATGFQNWKPGQPDDWQGHGLGGGEDCAHFHPDGRWNDDVCQRPYHWVCEAGLGQTSQESHVEPKSCDKTHTCPPCPAPELLGGPSVFLFPPKPKDTLMISRTPEVTCVVVDVSHEDPEVKFNWYVDGVEVHNAKTKPREEQFNSTYRVVSVLTVLHQDWLNGKEYKCKVSNKGLPSSIEKTISKAKGQPREPQVYTLPPSQEEMTKNQVSLTCLVKGFYPSDIAVEWESNGQPENNYKTTPPVLDSDGSFFLYSRLTVDKSRWQEGNVFSCSVMHEALHNHYTQK",glycan array binding signal (z-score),[1],-0.074
same,glycan array binding signal (z-score),[2],-0.082
same,glycan array binding signal (z-score),[3],-0.165
same,glycan array binding signal (z-score),[4],-0.177
same,glycan array binding signal (z-score),[5],-0.287
same,glycan array binding signal (z-score),[6],-0.303
same,glycan array binding signal (z-score),[7],-0.297
same,glycan array binding signal (z-score),[8],3.91
same,glycan array binding signal (z-score),[9],-0.256
same,glycan array binding signal (z-score),[10],-0.246
same,glycan array binding signal (z-score),[11],2.36
same,glycan array binding signal (z-score),[12],-0.235
same,glycan array binding signal (z-score),[13],-0.14
same,glycan array binding signal (z-score),[14],-0.15
same,glycan array binding signal (z-score),[15],-0.197
same,glycan array binding signal (z-score),[16],-0.298
same,glycan array binding signal (z-score),[17],3.86
same,glycan array binding signal (z-score),[18],-0.173
same,glycan array binding signal (z-score),[19],-0.146
same,glycan array binding signal (z-score),[20],-0.248
same,glycan array binding signal (z-score),[21],2.66
same,glycan array binding signal (z-score),[22],5.49
same,glycan array binding signal (z-score),[23],-0.27
same,glycan array binding signal (z-score),[24],-0.276
same,glycan array binding signal (z-score),[25],-0.092
same,glycan array binding signal (z-score),[26],-0.27
same,glycan array binding signal (z-score),[27],4.28
same,glycan array binding signal (z-score),[28],-0.179
same,glycan array binding signal (z-score),[29],-0.236
same,glycan array binding signal (z-score),[30],-0.244
